Bioassay records from PubChem.
MEKK2 mut-MEK5 – signal of MEK5 binding to mutant human MEKK2 PB1 domain; AID 1530; hit rate 0.35% among 290,000; percent response, % at 10 µM; bead flow cytometry, Alexa488-MEK5 binding to MEKK2 mutant; in the data active = percent response above about 24%, passing the limit was not always enough
SKN-1 block – C. elegans SKN-1 inhibition; C. elegans VP596 Pgst-4::GFP/RFP ratio, acrylamide-induced, 24 h; inhibition, % at 21.8 µM; hit rate 0.49% among 360,000; AID 624304;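 active = interference check ratio from 0.5 to 1.5 plus GFP to RFP signal ratio inhibition reaching or exceeding a fixed threshold, cut at about 30% in these data, passing the limit was not always enough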
MEKK3 PB1 HTS – modulators (inhibitors or enhancers) of MEK5 binding to human MEKK3 PB1 domain | bead-based flow cytometry, Alexa488-MEK5 binding to MEKK3; actives lie on both sides; 0 = blocked by unlabeled MEK5, 100 = vehicle | binding response (% of control), % at 10 µM | hit rate 1.4% among 290,000;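 active = binding response more than 3 SD above or below the average of its plate-row segment, actives on both sides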;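 also: Alexa488 bead fluorescence after subtracting the streptavidin-only scavenger bead signal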
Target sequence (Q99759 whole entry, looked up, the tested form may be a part): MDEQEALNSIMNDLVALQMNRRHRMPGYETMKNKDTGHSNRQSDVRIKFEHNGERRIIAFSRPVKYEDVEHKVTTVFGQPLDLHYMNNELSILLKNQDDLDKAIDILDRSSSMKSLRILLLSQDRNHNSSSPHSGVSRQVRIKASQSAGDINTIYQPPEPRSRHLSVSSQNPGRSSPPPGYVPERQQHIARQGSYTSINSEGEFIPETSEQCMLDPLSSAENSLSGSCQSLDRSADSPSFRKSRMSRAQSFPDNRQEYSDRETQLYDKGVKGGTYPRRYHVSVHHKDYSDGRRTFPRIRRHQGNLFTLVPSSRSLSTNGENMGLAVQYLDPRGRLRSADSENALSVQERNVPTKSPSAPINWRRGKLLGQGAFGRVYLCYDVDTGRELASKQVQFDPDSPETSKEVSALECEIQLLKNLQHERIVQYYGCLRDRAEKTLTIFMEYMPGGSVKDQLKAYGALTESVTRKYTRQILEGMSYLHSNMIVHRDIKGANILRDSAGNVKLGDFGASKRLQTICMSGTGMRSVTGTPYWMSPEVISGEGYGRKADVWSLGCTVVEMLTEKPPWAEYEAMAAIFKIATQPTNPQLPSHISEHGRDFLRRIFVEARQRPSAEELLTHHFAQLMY
MEKK2wt PB1 HTS – raises or lowers MEK5 binding to wildtype human MEKK2 PB1 domain. Q9Y2U5. bead flow cytometry, Alexa488-MEK5 binding to MEKK2 WT; actives lie on both sides. binding response (% of control), % at 10 µM. hit rate 1.1% among 290,000. AID 1531; in the data active = binding response below about 67% or above about 130%
CendR NRP1 mod – NRP-1/CendR interaction modulation; O14786; FAM-RPARPAR peptide binding to NRP-1, fluorescence polarization; inhibition, % at 25 µM; hit rate 0.85% among 360,000; AID 602438;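 active = inhibition or corrected inhibition above about 18%, plus a signal ratio from 0.5 to 1.5, limit read from the data, passing the limit was not always enough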
Numbers without * were called inactive; . = no result given. Only some compounds are listed: those with a hit (about 3.2% of all), similar ones and a draw of the others.

SMILES	MEKK2 mut-MEK5	SKN-1 block	MEKK3 PB1 HTS	MEKK2wt PB1 HTS	CendR NRP1 mod
Cc1c(OC(C)C(=O)NCc2ccccn2)ccc2c3c(c(=O)oc12)CCC3 (stereo not drawn)	0	15	101	101	23*
N#Cc1ccsc1NC(=O)COC(=O)C1=NNC(=O)CC1	.	-7	.	.	-30
Cc1nc(C(F)(F)F)ccc1C(=O)N1CCCCCC1(C)C(=O)NCC(C)C (stereo not drawn)	.	32	.	.	2
O=C(Cc1ccccc1)c1ccc(O)cc1O	.	2	.	.	7
Cc1cc(C)n(-c2nnc(C)n2/N=C/c2ccco2)n1	-1	-26	104	93	2
COC(=O)c1cccc(NC(=O)c2cccc(OC)c2)c1	-3	14	92	99	23*
Nc1ccc2c(c1)N1CCN=C1S2	5	-15	99	115	10
O=C1CC(c2ccc(Cl)cc2)CC(O)=C1C=NCCO (stereo not drawn)	-1	20	101	100	16*
CC(CCC(=O)O)C1CCC2C3CC(O)C4CC(O)CC[C@]4(C)C3CCC12C (stereo partly drawn)	.	5	.	.	10
COc1ccc(C2NC(C(=O)O)Cc3c2[nH]c2ccccc32)cc1CN1CCN(c2ccc(F)cc2)CC1 (stereo not drawn)	5	6	93	120	-12
Cc1ccccc1N=C(N)Nc1ccccc1C	.	5	.	.	37*
Cc1ccc(NC(=O)c2nc[nH]c2C(=O)N[C@@H](C)c2ccccc2)cc1	4	-9	105	110	32*
COC1(OC)N=C(N)C2(C#N)C(c3cccc(Oc4ccccc4)c3)C12C#N (stereo not drawn)	2	4	103	101	26*
Cn1nnnc1SCC(=O)N1CCN(c2cccc(Cl)c2)CC1	19	39*	99	102	8
CCOC(=O)c1csc(NC(=O)c2ccc(OC)c(OC)c2)n1	4	-6	104	102	0
COc1ccc(Cl)cc1C1=NOC2(CCC2)C(=O)N1Cc1ccc(NC(C)=O)cc1	.	9	.	.	-9
CC(Nc1nc(-c2ccc(F)cc2)cs1)c1nc2cc(C(F)(F)F)ccc2n1CCOCCO (stereo not drawn)	-1	-2	97	98	28*
CC1CCCC(NCC(O)COC(c2ccc(F)cc2)c2ccc(F)cc2)C1C (stereo not drawn)	7	2	101	143*	-1
CCCCCn1c(=O)[nH]c2cc(C(=O)NCCCN3CCCCC3CC)ccc2c1=O (stereo not drawn)	0	-1	102	108	-2
Brc1ccc(-n2cnc(-c3ccccc3)c2)cc1	1	40*	99	94	-11
O=C(C=Cc1cccs1)c1ccc(Cl)s1	.	41*	.	.	9
NS(=O)(=O)c1ccc(NC(=O)c2ccc(S(=O)(=O)N3CCOCC3)o2)cc1	-32	-8	73	81	-5
N#Cc1cc(-c2ccccc2)nn1-c1ccccc1	-3	35*	97	91	15
CC(=O)C[C@H](O)CC(=O)[C@H]1OC(=O)[C@H](C)C/C=C\Cc2ccccc21	.	4	.	.	25*
CCCCC[C@@H]1C=C(C(=O)O)[C@H](c2ccc3c(c2)OCO3)N1S(=O)(=O)c1ccc(C)cc1	.	1	.	.	-6
SMILES	MEKK2 mut-MEK5	SKN-1 block	MEKK3 PB1 HTS	MEKK2wt PB1 HTS	CendR NRP1 mod
O=C(C(=O)N1CCCCC1)c1cn(CC(=O)N2CCCCCC2)c2ccccc12	-9	14	93	77	24
O=C(/C=C/[C@H]1O[C@@H](n2cnc3c(NC(=O)c4ccccc4)ncnc32)[C@H](O)[C@@H]1O)NCc1cccs1	.	5	.	.	18*
Cc1cc(F)ccc1-c1cc(C(=O)NCc2cccc(C(F)(F)F)c2)[nH]n1	.	-2	.	.	1
CCC(=O)OCC(=O)N=c1sccn1Cc1ccccc1Cl	12	11	105	107	26*
CC(C)CC(=O)NC(=S)Nc1ccc(N2CCCC2)c(Cl)c1	-19	24	62	67	3
O=c1cc(-c2ccccc2)oc2ccc(Cl)cc12	.	6	.	.	-14
Cc1ccc(N2CCN(/N=C/c3ccncc3)CC2)cc1	3	9	103	100	-8
CCOC(=O)SC1=N/C(=C\c2ccc(N(C)C)cc2)C(=O)S1	-10	41*	90	77	-2
CCO/C(=C/c1sc2ccc(OC)cc2[n+]1CCCS(=O)(=O)[O-])CC	1	22	98	99	-18
Cc1cc(S(=O)(=O)NCC(c2ccc3c(c2)OCO3)N2CCOCC2)ccc1F (stereo not drawn)	.	3	.	.	24*
Cc1cc([N+](=O)[O-])ccc1NC(=O)COc1nsnc1N1CCOCC1	3	7	101	100	2
C[C@@H]1CN([C@H](C)CO)C(=O)CCCn2nncc2CO[C@H]1CN(C)CC1CC1	.	4	.	.	11
CCN(CC)S(=O)(=O)c1ccc2c(c1)nc(SC(C)C(N)=O)n2-c1ccc(OC)cc1 (stereo not drawn)	2	29*	105	104	6
CCc1cc(C(=O)N2CCCC(CO)(Cc3ccc(F)cc3)C2)n(C)n1 (stereo not drawn)	1	3	101	103	-4
CCCS(=O)(=O)NC(=O)C1(C)CCN(C(=O)C2(c3ccc(Cl)cc3)CCCC2)C1 (stereo not drawn)	.	-11	.	.	-16
O=C(NC1CC1)c1cccc2c1C(=O)c1ccc(N3CCC(Cc4ccccc4)CC3)cc1S2(=O)=O	.	10	.	.	-140
CN(C)C(=O)CN1C(=O)NC2(CCc3ccccc32)C1=O (stereo not drawn)	0	37*	99	97	-10
CC1=C/C(=C(/c2cc(C)c(O)c(Br)c2)c2ccccc2S(=O)(=O)O)C=C(Br)C1=O	7	51*	103	101	40*
O=C(Nc1ccc(F)cc1)Nc1cccnc1	1	-4	100	98	4
CC1CCN(CCNC(=O)c2ccc3c(=O)n(Cc4ccc(Cl)cc4)c(=S)[nH]c3c2)CC1	39*	10	101	175*	-16
COc1ccc(S(=O)(=O)Nc2ccc3c(c2)C(=O)N([C@H](C)CO)C[C@H](C)[C@@H](CN(C)C(=O)Nc2ccc(F)cc2)OCCCC[C@H](C)O3)cc1	.	-3	.	.	0
OC(c1ccc(F)cc1)c1nc(-c2cnc3ccccc3c2)cs1 (stereo not drawn)	.	-3	.	.	3
CN(C)c1ccc(CC(=O)N2CCCC(c3cc(C(=O)Nc4ccc5c(c4)OCO5)no3)C2)cc1 (stereo not drawn)	.	20	.	.	33*
C#CCOc1nc(C)cc(C)c1S(=O)(=O)c1ccccc1C	-1	-1	100	99	35*
CC(C)NC(=O)Cc1ccc(Br)cc1	3	5	111	110	8
Cc1cccc(C)c1NC(=O)CSc1nnc(-c2ccoc2C)n1CCc1ccccc1	.	13	.	.	21*
O=C(O)CSc1nnc(-c2ccccc2Br)n1-c1cccc(C(F)(F)F)c1	3	0	101	99	20
